# Laboratory results reported in PubChem BioAssay (EPA / NIEHS).
# Inconclusive results are not listed. Active and inactive are the calls of the source. The calls were made as follows: active = hit-call score of the fitted dose curve at least 0.9, where 1 is the maximum; inconclusive = response in the unintended direction; inactive = score below 0.9.
# Legend:
# [1] = target: human Endothelin Receptor Type A (ETA), EDNRA (gene 1909) (UniProt P25101); test: NVS_GPCR_hETA: NovaScreen (NVS) G Protein-Coupled Receptor Assay for human Endothelin Receptor Type A (ETA) (AID 2283265)
# In short: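 Binding of radioligand to membrane protein extracted from SH-SY5Y cells was read by filtration and scintillation after 3 h. Compounds were screened at 25 uM in duplicate, with hits followed up in singleton concentration series to 50 uM.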
# [2] = target: human Endothelin Receptor Type B (ETB), EDNRB (gene 1910) (UniProt P24530); test: NVS_GPCR_hETB: NovaScreen (NVS) G Protein-Coupled Receptor Assay for human Endothelin Receptor Type B (ETB) (AID 2283267)
# Procedure: NVS_GPCR_hETB is a biochemical, single-readout assay that uses extracted gene-proteins from Human astrocytoma cells in a cell-free assay. Measurements were taken 4 hours after chemical dosing in a 96-well plate.NVS_GPCR_hETB is one of one assay component(s) measured or calculated from the NVS_GPCR_hETB assay. It is designed to make measurements of radioligand binding, a form of binding reporter, as detected with scintillation counting signals by Filter-based radiodetection technology.Data from the assay component NVS_GPCR_hETB was analyzed into 1 assay endpoint. This assay endpoint, NVS_GPCR_hETB, was analyzed in the positive analysis fitting direction relative to DMSO as the negative control and baseline of activity. […] Furthermore, this assay endpoint can be referred to as a primary readout, because the performed assay has only produced 1 assay endpoint. […]
# Binding assays used specific radioligands (tritiated, iodinated) with non-radioactive competitive displacement ligands in agonist or antagonist protocols (as indicated) and various reference compounds and inhibitors to titrate specific binding to receptors and transporters. Most enzyme assays (CYPs, kinases, phosphatases, proteases, HDACs) used recombinant protein and specific substrates (fluorescence mostly, some colorimetric and radioactive) and inhibitors, followed by a biochemical separation of substrate and product. […]
# human Endothelin Receptor Type A (ETA), EDNRA (gene 1909), sequence (P25101 whole entry, looked up): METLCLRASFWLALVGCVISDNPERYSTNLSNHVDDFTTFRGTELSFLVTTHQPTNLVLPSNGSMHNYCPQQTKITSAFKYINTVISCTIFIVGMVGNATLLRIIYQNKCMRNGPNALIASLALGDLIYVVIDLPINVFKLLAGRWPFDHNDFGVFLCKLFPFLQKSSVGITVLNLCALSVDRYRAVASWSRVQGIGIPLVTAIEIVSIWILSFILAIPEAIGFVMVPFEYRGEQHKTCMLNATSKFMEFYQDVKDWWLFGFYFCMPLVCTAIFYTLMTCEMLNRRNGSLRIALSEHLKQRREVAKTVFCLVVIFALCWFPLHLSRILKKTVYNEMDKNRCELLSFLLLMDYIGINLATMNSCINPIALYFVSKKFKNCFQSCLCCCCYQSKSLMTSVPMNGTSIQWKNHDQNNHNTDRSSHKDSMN
# human Endothelin Receptor Type B (ETB), EDNRB (gene 1910), sequence (P24530 whole entry, looked up): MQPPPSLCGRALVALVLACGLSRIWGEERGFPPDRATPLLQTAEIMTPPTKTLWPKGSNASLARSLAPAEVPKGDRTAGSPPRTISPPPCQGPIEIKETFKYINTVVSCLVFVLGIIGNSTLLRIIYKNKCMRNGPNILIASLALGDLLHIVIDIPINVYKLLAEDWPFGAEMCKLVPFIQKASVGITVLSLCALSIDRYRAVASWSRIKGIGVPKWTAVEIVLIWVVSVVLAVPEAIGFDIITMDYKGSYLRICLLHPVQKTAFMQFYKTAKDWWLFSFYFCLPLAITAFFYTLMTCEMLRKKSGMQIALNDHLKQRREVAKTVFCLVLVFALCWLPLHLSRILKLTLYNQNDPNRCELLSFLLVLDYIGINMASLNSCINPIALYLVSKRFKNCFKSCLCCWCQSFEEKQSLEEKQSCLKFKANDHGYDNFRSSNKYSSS
Structure (SMILES),AC50 [1],AC50 [2]
CC(=O)[O][Hg][c]1ccccc1,1070 nM (active),–
C=C(C)C(=O)[O][Sn]([CH2]CCC)([CH2]CCC)[CH2]CCC,697 nM (active),14800 nM (active)
